# Results reported in the supplement of paper PMC10498489.
# In all, about 2,300 compounds went through this assay and about 330 (14%) showed activity. The list is a sample of the results. A number with no mark means an inactive call.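 How the source made its calls: active = median modified Z-score above 1.96; inactive = 1.96 or below.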
# Test system: HepG2 Srxn1-GFP reporter cells (+30 nM CDDO-Me)
# Assay: Srxn1-GFP intensity median modified Z-score relative to plate median; higher = stronger NRF2 / oxidative stress reporter activation, active = hit call of the paper
# Conditions: 10 µM; exposure time: 24h
# Procedure, shortened: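 In 96-well plates holding 20,000 HepG2 Srxn1-GFP BAC reporter cells per well, compound at 10 μM and an NRF2 activator at 30 nM were added together for 24 h, with DMSO at ≤0.1%, across three replicate plates. After fixation in formaldehyde and Hoechst staining, confocal images were analysed cell by cell for cytoplasmic GFP, and images containing under 100 cells were excluded. Values are replicate medians of the per-plate modified Z-score of GFP intensity, scaled by 1.4826 × median absolute deviation.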
row,Structure (SMILES),Srxn1-GFP intensity median modified Z-score
1,CC(C)NCC(O)COc1ccc(CC(N)=O)cc1 (stereo not given) [euspeclibcmpd387],-0.166
2,CC(C)=CCCC1(C)C=Cc2c(O)c3c(c(CC=C(C)C)c2O1)OC12C(=CC4CC1C(C)(C)OC2(C=CC(C)C(=O)O)C4=O)C3=O (stereo not drawn) [euspeclibcmpd1425],127 (active)
3,Cc1c(NS(=O)(=O)C(C)C)c(=O)n(-c2ccccc2)n1C,1.19
4,CC(=O)C1(O)CCC2C3CC(C)=C4CC(=O)C=CC4(C)C3(F)C(O)CC21C (stereo not given) [euspeclibcmpd1970],-0.646
5,CCCSc1ccc2[nH]c(=NC(=O)OC)[nH]c2c1 [euspeclibcmpd630],3.71 (active)
6,COc1ccc2cc3[n+](cc2c1OC)CCc1cc2c(cc1-3)OCO2 [euspeclibcmpd1051],6.03 (active)
7,Clc1ccc(Cn2c(CN3CCCC3)nc3ccccc32)cc1 [euspeclibcmpd1234],-0.0615
8,CO[C@H]1/C=C/O[C@@]2(C)Oc3c(C)c(O)c4c(O)/c(c(=CNN5CCN(C)CC5)c(O)c4c3C2=O)=N\C(=O)/C(C)=C\C=C\C(C)[C@H](O)[C@@H](C)[C@@H](O)[C@@H](C)[C@@H](OC(C)=O)[C@@H]1C (stereo partly drawn) [euspeclibcmpd263],-0.401
9,CC(C=CC1(O)C(C)=CC(=O)CC1(C)C)=CC(=O)O (stereo not given) [euspeclibcmpd1542],0.012
10,O=C(O)c1cc(O)c2c(O)c3c(OC4OC(CO)C(O)C(O)C4O)cccc3c(-c3c4cc(C(=O)O)cc(O)c4c(O)c4c(OC5OC(CO)C(O)C(O)C5O)cccc34)c2c1 (stereo not given) [euspeclibcmpd1934],-0.281
11,O=C(C=Cc1ccccc1)c1ccc(O)cc1O [euspeclibcmpd1990],2.48 (active)
12,CCCC[C@@H](CC)COC(=O)/C=C/c1ccc(OC)cc1 [euspeclibcmpd2186],1.35
13,Cc1cc(-c2ccccc2)n[nH]c1=NCCN1CCOCC1 [euspeclibcmpd383],1.08
14,CCC(C)[C@H]1O[C@]2(C=C[C@@H]1C)C[C@@H]1C[C@@H](C/C=C(\C)[C@@H](OC3C[C@H](OC)C(O[C@H]4C[C@H](OC)[C@@H](NC(C)=O)[C@H](C)O4)[C@H](C)O3)[C@@H](C)/C=C/C=C3\CO[C@@H]4[C@H](O)C(C)=CC(C(=O)O1)[C@]34O)O2 (stereo not given in full) [euspeclibcmpd495],0.588
15,OCc1c[nH]c2ccccc12 [euspeclibcmpd1454],0.00439
16,CN1N=C(C(=O)NC2(C)CCS(=O)(=O)C2)CCC1=O (stereo not given),1.37
17,CCCC(C(=O)OCCN(CC)CC)(c1ccccc1)c1ccccc1 [euspeclibcmpd434],-0.794
18,CC(C)c1ccc2c(c1)CCC1C(C)(C(N)=O)CCCC21C (stereo not drawn) [euspeclibcmpd1367],15.1 (active)
19,Cc1cc(C)c2c(=O)c3c(oc2c1)C(=O)N(Cc1ccc(F)cc1)C3c1cccc(O)c1 (stereo not given),1.43
20,COC1C(=O)C(=O)c2c(cc3oc(C(C)=O)c(O)c3c2O)C1=O (stereo not given) [euspeclibcmpd1523],0.196
21,COC(=O)/C=C/C(=O)OC [euspeclibcmpd923],6.34 (active)
22,CC(=CC(=O)OCCCCCCCCC(=O)O)C[C@@H]1OC[C@H](C[C@@H]2O[C@H]2[C@@H](C)[C@H](C)O)[C@@H](O)[C@H]1O [euspeclibcmpd851],0.838
23,Cc1nc(COP(=O)(O)O)cc2c1[O][Mn][O]c1c(cc(COP(=O)(O)O)nc1C)CN(CC(=O)O)CCN(CC(=O)O)C2 [euspeclibcmpd2441],1.06

row,Structure (SMILES),Srxn1-GFP intensity median modified Z-score
1,CN(C/C=C/c1ccccc1)Cc1cccc2ccccc12 [euspeclibcmpd791],0.553
2,Cc1ccc2c(Cl)cc(Cl)c(O)c2n1 [euspeclibcmpd1014],-0.191
3,CC(=O)O[C@H]1CC[C@@]2(C)C(C[C@@H](OC(C)=O)[C@]3(C)C2CC[C@@]2(C)[C@H](c4ccoc4)OC(=O)C4O[C@]423)C1(C)C (stereo not given in full) [euspeclibcmpd2319],5.12 (active)
4,COc1cc(O)c2c(c1)C(=O)c1cc(C)cc(O)c1C2=O [euspeclibcmpd1472],0.0189
5,Cc1cc(O)c(C=O)c2c1C(=O)Oc1c(C)c(O)c3c(O)oc(O)c3c1O2 [euspeclibcmpd2409],0.591
6,O=C1C(CO)OC(O)C(O)C1O (stereo not given) [euspeclibcmpd526],-0.212
7,NCCc1c[nH]cn1 [euspeclibcmpd147],0.0512
8,C[C@]12CCC3c4ccc(OS(=O)(=O)O)cc4CCC3C1CC[C@H]2O (stereo not given in full) [euspeclibcmpd2359],0.435
9,CCOC(=O)C(CCc1ccccc1)NC(C)C(=O)N1Cc2ccccc2CC1C(=O)O (stereo not given) [euspeclibcmpd521],0.162
10,N=C(N)N/N=C\c1c(Cl)cccc1Cl [euspeclibcmpd143],0.55
11,COC(=O)C[C@H]1C2(C)CC34OC5(C)O[C@@]6([C@H](OC(C)=O)C(OC(C)=O)[C@]7(C)C(C(C(=O)C(C)C)C(=O)O[C@H]7c7ccoc7)[C@@]6(O5)[C@H](OC(C)=O)[C@@]3(O)C2OC(=O)C(C)C)[C@]14C (stereo not given in full) [euspeclibcmpd1593],0.648
12,O=C(NCC(O)=NO)c1ccc(Cl)cc1 [euspeclibcmpd774],0.804
13,N=c1[nH]c2c(c(=O)[nH]1)N(C=O)C(CNc1ccc(C(=O)NC(CCC(=O)O)C(=O)O)cc1)CN2 (stereo not given) [euspeclibcmpd2313],-0.0509
14,Cc1cc2nc3c(=O)[nH]c(=O)nc-3n(C[C@@H](O)[C@@H](O)[C@@H](O)COP(=O)(O)O)c2cc1C [euspeclibcmpd2323],-0.0697
15,NS(=O)(=O)N1CCN(C(=O)OCC(F)(F)F)CC1,0.381
16,CCN(CC)CCNc1ccc(CO)c2sc3ccccc3c(=O)c12 [euspeclibcmpd550],13.8 (active)
17,OCCN1CCN(CCCN2c3ccccc3Sc3ccc(Cl)cc32)CC1 [euspeclibcmpd640],-1.43
18,C=Cc1c(C=c2[nH]c(=Cc3[nH]c(C=c4[nH]c(O)c(C=C)c4=C)c(C)c3CCC(=O)O)c(CCC(=O)O)c2C)[nH]c(O)c1C [euspeclibcmpd1536],0.744
19,CC(C)CCCC(C)C1CCC2C3CC[C@H]4CC(=O)CC[C@]4(C)C3CC[C@]12C (stereo partly drawn) [euspeclibcmpd1405],-0.338
20,OC[C@@H](O)[C@@H](O[C@@H]1O[C@H](CO)[C@@H](O)[C@H](O)[C@H]1O)[C@H](O)[C@@H](O)CO [euspeclibcmpd2177],-0.452
21,[O-][n+]1cccc(CO)c1 [euspeclibcmpd1263],-0.263
22,CS(=O)(=O)c1ccc([C@H](O)[C@H](CF)NC(=O)C(Cl)Cl)cc1 [euspeclibcmpd827],-0.193
